CYP2C9 act – CYP2C9 (human) activation; actives 1.4% (n = 96,000); P11712; recombinant CYP2C9, luciferin-H conversion, luminescence; stronger effect = higher value; factor 1 = untreated enzyme, 0 = blocked; AID 1024; activation factor at 5 µM;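 active = activation factor of 2 or more for CYP2C9 at a 5 µM dose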
CYP2C19 inhib – human CYP2C19 inhibition | P33261 | CYP2C19 Supersomes, luciferin-H EGE luminescence, 30 min | inhibition, % at 5 µM | actives 21% (n = 96,000);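 active = CYP2C19 inhibition above a set limit at 5 µM in the primary screen, cut at about 50% in these data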
Target sequence (P33261 whole entry, looked up): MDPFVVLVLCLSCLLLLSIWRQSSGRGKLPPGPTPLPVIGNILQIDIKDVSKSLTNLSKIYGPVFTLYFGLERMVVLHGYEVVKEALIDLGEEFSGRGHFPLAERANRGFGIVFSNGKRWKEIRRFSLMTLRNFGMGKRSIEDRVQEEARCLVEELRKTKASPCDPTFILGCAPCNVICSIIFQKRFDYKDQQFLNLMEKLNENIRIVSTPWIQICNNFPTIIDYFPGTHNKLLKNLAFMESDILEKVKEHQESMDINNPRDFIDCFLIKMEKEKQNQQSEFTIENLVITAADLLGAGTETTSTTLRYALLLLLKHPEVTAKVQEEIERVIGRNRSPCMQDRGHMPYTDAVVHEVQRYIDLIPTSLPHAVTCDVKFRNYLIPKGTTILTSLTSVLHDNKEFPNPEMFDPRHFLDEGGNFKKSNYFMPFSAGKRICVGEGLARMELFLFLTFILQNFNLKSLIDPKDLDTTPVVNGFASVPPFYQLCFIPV
CYP2C19 act – increases human CYP2C19 enzyme activity; P33261; recombinant CYP2C19, luciferin-H EGE luminescence; stronger effect = higher value; 0 = fully inhibited enzyme, 1 = untreated enzyme; activation factor at 5 µM; 96,000 tested, under 10 active;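 active = activation factor of at least 2 at 5 µM in the primary screen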
CYP2C9 inhib – inhibitors of human CYP2C9 | P11712 | actives 20% (n = 96,000) | inhibition, % at 5 µM | CYP2C9 Supersomes, luciferin-H conversion, luminescence;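 active = blocking of liver enzyme CYP2C9 beyond about 50% at 5 µM, limit read from the data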
Cav32 inh – inhibitors of human Cav3.2 T-type calcium channel | AID 449739 | O95180 | B-score at 10 µM | Cav3.2-expressing cells, Fluo-4 calcium fluorescence FDSS; stronger effect = lower value | actives 4% (n = 100,000);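 active = single-dose well whose peak fluorescence ratio is a statistical outlier from its plate by either plate-standardised score or position-corrected B-score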
Numbers stand for hits; i = inactive; nt = no result given. Shown are actives, neighbours in structure and some others; about 27% of the full set was active somewhere.

SMILES | CYP2C9 act | CYP2C19 inhib | CYP2C19 act | CYP2C9 inhib | Cav32 inh
COc1ccc(S(=O)(=O)N2CCN(C)CC2)cc1C | i | i | i | i | i
COC(=O)Nc1ccc2c(c1)N(C(=O)CCN1CCN3CCCC3C1)c1ccccc1S2 (configuration not stated) | i | i | i | i | i
CCOC(=O)c1cc(C)n(-c2ccc(OC)c(OC)c2)c1C | i | 88 | i | 63 | i
COC(=O)c1ccc(-c2nc(O)c3cnccn23)cc1 | i | 51 | i | i | i
COc1ccc(-c2nc3ccccc3n2Cc2ccc(C)cc2)cc1 | i | i | i | i | i
O=C(O)CCc1ccc(-c2ccccc2)n1CC(=O)O | i | i | i | i | i
Cc1ccc(N2CC(C(=O)NCc3cccs3)CC2=O)cc1 (configuration not stated) | i | i | i | i | i
O=C(OCCNC(=O)c1ccc2ccccc2n1)c1cccnc1 | i | 89.6 | i | 66.4 | i
COC(=O)C1=C(C)NC(=O)/C1=C\c1cccs1 | i | i | i | 57 | i
O=C(CSc1nnnn1Cc1ccccc1)Nc1ccc2c(c1)OCCO2 | i | 82.3 | i | 83.4 | i
COc1cc(OC)c2c3c(c(C4CCCCC4)nc2c1)CCC3 | nt | nt | nt | nt | i
CN(c1cccc(NC(=O)Cc2ccccc2)c1)S(C)(=O)=O | i | i | i | i | i
C[C@@H](O)[C@H]1C(=O)N2C(C(=O)O)=C(S[C@@H]3CN[C@H](C(=O)N(C)C)C3)[C@H](C)[C@H]12 | nt | nt | nt | nt | i
COc1cccc(N2CC(C(=O)NC3CCCCC3)CC2=O)c1 (configuration not stated) | 2.3 | i | i | i | i
COCCCN(C(=O)Nc1ccccc1)C(C)c1ccncc1 (configuration not stated) | i | 76.9 | i | 59.5 | i
CCOc1cc(CNCc2ccncc2)cc(Br)c1OCc1ccc(F)cc1 | i | 80 | i | 91 | i
Cc1cc(=O)oc2cc(OCC(=O)N3CC(C)OC(C)C3)ccc12 (configuration not stated) | i | 73.3 | i | i | i
Cc1nn(CC(=O)NCc2ccccc2)c(=O)c2ccccc12 | 2.7 | i | i | i | i
O=C(CSc1nc2ccccc2[nH]1)NCCCn1ccnc1 | i | 92 | i | 95 | i
CC(C)(C)n1ncc2c(=O)n(CC(=O)NCc3ccccc3Cl)cnc21 | i | i | i | i | i
CCOC(=O)C(CC)(CC)/C(C)=N/NC(=O)CC#N | i | 72 | i | i | i
NC(=O)c1ccccc1NS(=O)(=O)c1ccc2c(c1)OCCO2 | i | 76 | i | i | i
CNC(=S)NN(c1ccccc1)c1ccccc1 | i | 78 | i | i | i
CS(=O)(=O)N(CC(=O)NC1CC2CCC1C2)c1cccc(C(F)(F)F)c1 (configuration not stated) | i | i | i | i | i
CC(C(=O)Oc1ccc2c(c1)OCO2)N1C(=O)c2ccccc2C1=O (configuration not stated) | i | 61.7 | i | i | -3.63
SMILES | CYP2C9 act | CYP2C19 inhib | CYP2C19 act | CYP2C9 inhib | Cav32 inh
COC(=O)C(Cc1cnc(Cl)s1)(C(=O)OC)c1ccc([N+](=O)[O-])cc1[N+](=O)[O-] | i | 79 | i | 67 | i
Cc1cccc(NC(=O)c2sc(NC(=O)c3ccco3)c(C#N)c2C)c1C | i | i | i | i | i
COc1ccccc1C(=O)Nc1nnc(-c2ccc(Cl)cc2)o1 | nt | nt | nt | nt | i
COc1ccc(Cc2nc3ccc(S(=O)(=O)N4CCOCC4)cc3[nH]2)cc1 | i | i | i | i | i
O=C(c1ccc(Br)o1)N1CCN(Cc2ccc3c(c2)OCO3)CC1 | i | 89.7 | i | 61.6 | i
Cc1nc2c3cnn(-c4ccccc4)c3ncn2n1 | i | i | i | i | i
CCc1ccc(CCC(=O)Nc2nnc(CC)s2)o1 | i | i | i | i | i
O=S(=O)(c1ccc(-n2cnnn2)cc1)N(C1CCCCC1)C1CCCCC1 | i | i | i | i | i
CCn1nc(C(=O)Nc2cccc3ccccc23)c(Cl)c1Cl | i | i | i | i | -5.7
CC(=O)Nc1ccc(OCC(O)CN2CCN(S(=O)(=O)c3ccc(NC(C)=O)cc3)CC2)cc1 (configuration not stated) | i | i | i | 70 | i
O=C(NC(=O)c1ccc(Cl)cc1)Nc1cc(N2CCCCC2)ncn1 | nt | nt | nt | nt | i
CCOCc1nc(N)[nH]c(=O)c1Cc1ccc(OC(C)C)cc1 | nt | nt | nt | nt | i
O=c1ccc2c(o1)/C(=C/C=C(Cl)Cl)CCC2 | i | i | i | i | i
Cc1ccc(OCC(=O)N/N=C/c2cn[nH]c2-c2ccc(Cl)c(Cl)c2)cc1 | i | i | i | 52.4 | i
O=C(Cc1ccccc1)N1CCCC(c2nc(-c3ccc(S(=O)(=O)N4CCCC4)cc3)no2)C1 (configuration not stated) | i | i | i | 73.4 | i
CCN(CC)CCn1c(NCc2ccc(C)o2)nc2ccccc21 | i | i | i | i | nt
COc1cc(CCCN2C(N)=NC[C@H]2Cc2ccc(O)cc2)cc(OC)c1OC | nt | nt | nt | nt | i
Cc1ccc(C)c(S(=O)(=O)NCCOc2nc(NC(C)C)nc(NC(C)C)n2)c1 | i | 77.7 | i | 58.7 | i
CCc1ccc(NSc2ccccc2[N+](=O)[O-])cc1 | i | 65 | i | i | i
Cc1onc(-c2c(F)cccc2Cl)c1C(=O)N1CCN(S(C)(=O)=O)CC1 | i | i | i | i | i
CSc1nnc(-c2sccc2OCc2ccccc2)n1C | i | i | i | i | i
COc1ccc(-n2ncc3c(=O)n(CC(=O)N4CCCc5ccccc54)cnc32)cc1 | i | i | i | i | i
c1ccc2c(c1)[nH]c1nc3nncn3nc12 | i | i | i | i | i
O=C(c1ccco1)c1nnn(Cc2ccccc2)c1-c1ccccc1 | i | i | i | 54 | i
CCC(NC(=O)NCc1cccnc1)(C(F)(F)F)C(F)(F)F | i | 87 | i | 73 | i
CCOC(=O)Nc1ccc2c(c1)N(C(=O)N1CCN(C)CC1)c1ccccc1S2 | i | 73 | i | i | i
CON1C(=O)CN(C(C)=O)C1c1ccc(Cl)cc1Cl (configuration not stated) | i | 53.9 | i | i | i
CCOC(=O)c1cccc(NC(=O)C2CCCN2S(=O)(=O)c2cccc3cccnc23)c1 (configuration not stated) | i | i | i | 91.1 | i
Cc1cccc(NS(=O)(=O)c2ccc(Br)s2)n1 | i | 68 | i | i | i
CCn1nc(C(=O)N2CCN(Cc3ccc4c(c3)OCO4)CC2)c2ccccc2c1=O | i | i | i | 61.1 | i
